This note sets out measurements from PubChem BioAssay (EPA / NIEHS).

Read-out in test [1]: C-C motif chemokine 2 (Homo sapiens) (UniProt P13500)
Kind of test: BSK_KF3CT_MCP1: BioMAP Diversity Plus: KF3CT Assay for Monocyte Chemoattractant Protein 1 (MCP1/CCL2) Biomarker Activity (AID 2283073). Conditions: primary human keratinocytes with fibroblasts; actives raise or lower the signal. Put shortly: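 Human keratinocyte–foreskin fibroblast co-culture; MCP-1 measured by ELISA 24 h after dosing. Bidirectional fit vs DMSO; cytotoxicity tracked by SRB total protein in parallel cultures.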

Read-out in test [2]: Matrix Metallopeptidase 9 (MMP9), MMP9 (gene 4318)
Kind of test: BSK_KF3CT_MMP9: BioMAP Diversity Plus: KF3CT Assay for Matrix Metallopeptidase 9 (MMP9) Biomarker Activity (AID 2283074). Conditions: primary human keratinocytes with fibroblasts; actives raise or lower the signal. Put shortly: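 ELISA read-out of MMP-9 at 24 h post-dosing in a co-culture of human skin keratinocytes and foreskin fibroblasts. Gain or loss of signal was fitted in both directions against DMSO.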

Read-out in test [3]: urokinase plasminogen activator (uPA), PLAU (gene 5328)
Kind of test: BSK_KF3CT_uPA: BioMAP Diversity Plus: KF3CT Assay for urokinase plasminogen activator (uPA) Biomarker Activity (AID 2283075). Particulars: primary human keratinocytes with fibroblasts; actives raise or lower the signal. The essentials: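 Skin co-culture (keratinocytes + foreskin fibroblasts), human primary; 24 h post-dose; uPA by ELISA; gain/loss fit vs DMSO baseline.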

Read-out in test [4]: CD40, CD40 (gene 958)
Nature of the test: BSK_LPS_CD40: BioMAP Diversity Plus: LPS Assay for CD40 Biomarker Activity (AID 2283076). Conditions: primary human HUVEC with PBMC; actives raise or lower the signal. Put shortly:
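HUVEC plus PBMC co-culture stimulated with LPS; CD40 quantified by ELISA 24 h after compound dosing. Fitting was bidirectional relative to DMSO. SRB staining of parallel cultures flagged overt cytotoxicity.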

Read-out in test [5]: E-selectin (Homo sapiens) (UniProt P16581)
Kind of test: BSK_LPS_Eselectin: BioMAP Diversity Plus: LPS Assay for Eselectin Biomarker Activity (AID 2283077). Particulars: primary human HUVEC with PBMC; actives raise or lower the signal. Put shortly: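 Human umbilical vein endothelial cells co-cultured with PBMC under LPS stimulation; cell-surface E-selectin measured by ELISA 24 h after dosing. Change in either direction versus DMSO, with SRB total-protein staining in parallel cultures for cytotoxicity.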

Read-out in test [6]: Interleukin-8 (IL8), CXCL8 (gene 3576)
Kind of test: BSK_LPS_IL8: BioMAP Diversity Plus: LPS Assay for Interleukin-8 (IL8) Biomarker Activity (AID 2283078). Particulars: primary human HUVEC with PBMC; actives raise or lower the signal. Put shortly:
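Human umbilical vein endothelial cells co-cultured with PBMC, LPS-stimulated, exposed to compound for 24 h. IL-8 quantified by ELISA; fitted in both directions against DMSO, with SRB total-protein staining of parallel cultures for cytotoxicity.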

Test [7] in a line: BSK_LPS_SRB: Viability Assessment in the BioMAP Diversity Plus: LPS Assay (AID 2283079).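 Also: total protein by sulforhodamine B absorbance as a cytotoxicity measure; measured one day after compound addition.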 Conditions: primary human HUVEC with PBMC. Put shortly: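 Co-culture of human umbilical vein endothelial cells and PBMC, read 24 h after dosing. Total protein by 0.1% SRB staining after 10% TCA fixation, absorbance at 560 nm; bidirectional fit against DMSO.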
Read-out in test [8]: Interleukin-1 alpha (IL1a), IL1A (gene 3552)
Kind of test: BSK_LPS_IL1a: BioMAP Diversity Plus: LPS Assay for Interleukin-1 alpha (IL1a) Biomarker Activity (AID 2283080). Particulars: primary human HUVEC with PBMC; actives raise or lower the signal. The essentials: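 Human umbilical vein endothelial cells co-cultured with PBMC and stimulated with LPS; IL-1a measured by ELISA 24 h after dosing. Bidirectional fitting against DMSO; cytotoxicity checked by SRB staining in parallel cultures.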

Read-out in test [9]: Monocyte Chemoattractant Protein-1 (MCP1), CCL2 (gene 6347)
Kind of test: BSK_LPS_MCP1: BioMAP Diversity Plus: LPS Assay for Monocyte Chemoattractant Protein-1 (MCP1) Biomarker Activity (AID 2283081). Particulars: primary human HUVEC with PBMC; actives raise or lower the signal. The essentials: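 Human umbilical vein endothelial cells co-cultured with PBMC, LPS-stimulated; secreted MCP-1 measured by ELISA 24 h after compound addition. Bidirectional curve fitting against DMSO baseline; SRB total-protein staining in parallel cultures for cytotoxicity.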

A short description of test [10]: BSK_LPS_PGE2: BioMAP Diversity Plus: LPS Assay for Prostaglandin E2 (PGE2) Biomarker Activity (AID 2283082). Particulars: primary human HUVEC with PBMC; actives raise or lower the signal. Put shortly: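 Compounds were added to the LPS co-culture of endothelium and PBMC, and PGE2 was measured by ELISA after 24 h. Responses in either direction were fitted with DMSO as baseline.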

Read-out in test [11]: Macrophage colony-stimulating factor (MCSF), CSF1 (gene 1435)
Nature of the test: BSK_LPS_MCSF: BioMAP Diversity Plus: LPS Assay for Macrophage colony-stimulating factor (MCSF) Biomarker Activity (AID 2283083). Conditions: primary human HUVEC with PBMC; actives raise or lower the signal. The essentials:
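HUVEC–PBMC co-culture, M-CSF measured by ELISA 24 h after chemical dosing. Fitted in both directions relative to DMSO as negative control; overt cytotoxicity assessed by SRB total-protein staining in parallel cultures.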

Read-out in test [12]: Tissue Factor, F3 (gene 2152)
Kind of test: BSK_LPS_TissueFactor: BioMAP Diversity Plus: LPS Assay for Tissue Factor Biomarker Activity (AID 2283084). Conditions: primary human HUVEC with PBMC; actives raise or lower the signal. The essentials: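 Human umbilical vein endothelial cells co-cultured with PBMC were dosed with compound. Cell-surface CD142 was measured by ELISA 24 h later. Activity was fitted bidirectionally against DMSO, with SRB total-protein staining in parallel cultures for cytotoxicity.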

Read-out in test [13]: Tumor necrosis factor (Homo sapiens) (UniProt P01375)
Kind of test: BSK_LPS_TNFa: BioMAP Diversity Plus: LPS Assay for Tumour Necrosis Factor alpha (TNFa) Biomarker Activity (AID 2283085). Conditions: primary human HUVEC with PBMC; actives raise or lower the signal. Put shortly:
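Cells (umbilical vein endothelium plus peripheral blood mononuclear cells) were dosed with chemical, incubated 24 h, then TNFa was quantified by ELISA; values derive from bidirectional fitting with DMSO as baseline.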

Read-out in test [14]: Vascular cell adhesion molecule 1 (VCAM1), VCAM1 (gene 7412)
Nature of the test: BSK_LPS_VCAM1: BioMAP Diversity Plus: LPS Assay for Vascular cell adhesion molecule 1 (VCAM1) Biomarker Activity (AID 2283086). Particulars: primary human HUVEC with PBMC; actives raise or lower the signal. Put shortly:
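Cells are dosed in an LPS-stimulated endothelial/mononuclear co-culture and, after 24 h, VCAM-1 is quantified by ELISA. Activity in either direction is fitted relative to the DMSO negative control.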

Read-out in test [15]: CD40, CD40 (gene 958)
Kind of test: BSK_SAg_CD40: BioMAP Diversity Plus: SAg Assay for CD40 Biomarker Activity (AID 2283088). Particulars: primary human HUVEC with PBMC; actives raise or lower the signal. Put shortly:
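HUVEC plus PBMC co-culture, superantigen-activated, with CD40 read by ELISA 24 h after dosing. Curves fitted in both directions against DMSO. Overt cytotoxicity checked by parallel SRB total-protein staining.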

Read-out in test [16]: CD69, CD69 (gene 969)
Nature of the test: BSK_SAg_CD69: BioMAP Diversity Plus: SAg Assay for CD69 Biomarker Activity (AID 2283089). Conditions: primary human HUVEC with PBMC; actives raise or lower the signal. The essentials: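 Values derive from bidirectional fitting relative to DMSO vehicle. Cells: umbilical vein endothelium plus peripheral blood mononuclear cells, treated 24 h before fluorescent ELISA for CD69.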

Read-out in test [17]: Monocyte Chemoattractant Protein-1 (MCP1), CCL2 (gene 6347)
Nature of the test: BSK_SAg_MCP1: BioMAP Diversity Plus: SAg Assay for Monocyte Chemoattractant Protein-1 (MCP1) Biomarker Activity (AID 2283090). Particulars: primary human HUVEC with PBMC; actives raise or lower the signal. The essentials:
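Values derive from bidirectional fitting of ELISA-measured MCP1 against DMSO controls. Readings were taken 24 h after dosing human vascular endothelial cells co-cultured with peripheral blood mononuclear cells under superantigen stimulation.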

Read-out in test [18]: E-selectin (Homo sapiens) (UniProt P16581)
Nature of the test: BSK_SAg_Eselectin: BioMAP Diversity Plus: SAg Assay for Eselectin Biomarker Activity (AID 2283091). Conditions: primary human HUVEC with PBMC; actives raise or lower the signal. The essentials:
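Human umbilical vein endothelial cells co-cultured with peripheral blood mononuclear cells, SAg system. E-selectin is measured by ELISA 24 h after dosing and fitted bidirectionally against DMSO. Cytotoxicity is checked by SRB staining of parallel cultures.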

Read-out in test [19]: Transforming growth factor beta 1 (TGFb1), TGFB1 (gene 7040)
Nature of the test: BSK_KF3CT_TGFb1: BioMAP Diversity Plus: KF3CT Assay for Transforming growth factor beta 1 (TGFb1) Biomarker Activity (AID 2283072). Particulars: primary human keratinocytes with fibroblasts; actives raise or lower the signal. Put shortly:
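KF3CT co-culture (keratinocytes + fibroblasts), 24 h exposure → TGF-b1 ELISA → bidirectional fit, DMSO = baseline. Parallel SRB total-protein staining (0.1% SRB, 10% TCA fixation, 560 nm) for cytotoxicity.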

“And” between values parts separate entries of the source, which are not always exact repeats. Equal values may be shown once. The source made the active and inactive calls. The calls were made as follows: active = hit-call score of the fitted dose curve at least 0.9, where 1 is the maximum; inactive = score below 0.9.

Chain of Tumor necrosis factor (Homo sapiens) (P01375 whole entry, looked up): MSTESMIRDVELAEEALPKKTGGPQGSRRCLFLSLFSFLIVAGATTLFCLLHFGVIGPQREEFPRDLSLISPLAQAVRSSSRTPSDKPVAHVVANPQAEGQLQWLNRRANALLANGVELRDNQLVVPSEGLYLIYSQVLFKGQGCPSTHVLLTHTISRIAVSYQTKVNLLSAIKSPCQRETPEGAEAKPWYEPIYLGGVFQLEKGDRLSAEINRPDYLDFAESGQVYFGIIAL
Chain of E-selectin (Homo sapiens) (P16581 whole entry, looked up): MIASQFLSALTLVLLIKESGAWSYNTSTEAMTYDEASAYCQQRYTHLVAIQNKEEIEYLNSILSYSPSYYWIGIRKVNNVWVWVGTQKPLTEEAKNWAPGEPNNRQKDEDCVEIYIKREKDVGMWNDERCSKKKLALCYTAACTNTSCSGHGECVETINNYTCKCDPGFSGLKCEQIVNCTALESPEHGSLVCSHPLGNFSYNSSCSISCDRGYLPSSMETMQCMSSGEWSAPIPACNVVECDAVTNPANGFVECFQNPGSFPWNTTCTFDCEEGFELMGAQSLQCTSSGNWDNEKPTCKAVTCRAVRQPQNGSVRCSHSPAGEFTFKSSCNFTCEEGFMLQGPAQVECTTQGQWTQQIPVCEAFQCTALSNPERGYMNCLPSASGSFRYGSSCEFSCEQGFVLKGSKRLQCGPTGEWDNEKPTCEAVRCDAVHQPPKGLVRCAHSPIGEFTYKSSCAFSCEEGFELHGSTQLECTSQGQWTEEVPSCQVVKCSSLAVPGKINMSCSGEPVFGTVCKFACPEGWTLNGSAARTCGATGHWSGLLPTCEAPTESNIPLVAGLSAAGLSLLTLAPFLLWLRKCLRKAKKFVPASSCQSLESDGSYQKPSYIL

As a reminder, the AC50 is the concentration at which the activity in the assay is half-maximal. For the compound `O=S(=O)(O)C(F)(F)C(F)(F)OC(F)(F)C(F)(F)F`, the outcome in test [1], in test [2], in test [3], in test [4], in [5] and in test [7] was inactive. Also, the outcome in test [8], in [9], in [10], in [11], in test [12] and in test [13] was inactive. The outcome in [14], in test [15], in [16], in [17] and in test [18] was inactive. Moreover, the AC50 in [6] was 30 µM (active) and 10 µM (active).

For the compound `CC(=O)OCC=C(C)CCC=C(C)CCC=C(C)C`, the outcome in test [19], in test [1], in test [2], in test [3], in [4] and in test [5] was inactive. The outcome in test [6], in test [7], in test [8], in [9], in test [10] and in test [11] was inactive. The result in test [12], in test [13], in test [14], in test [15], in [16] and in [17] was inactive. The outcome in test [18] was inactive.

With `C=C(F)C(=O)OC(C(F)(F)F)C(F)(F)F`, the outcome in test [1], in test [2], in test [3], in test [4], in test [5] and in test [6] was inactive. Also, the result in test [7], in test [8], in test [9], in test [10], in test [11] and in test [12] was inactive. Also, the result in test [13], in [14], in [15], in test [16], in test [17] and in test [18] was inactive.
